Source: the supplement of paper PMC6555819

Tests used:
Assay in all cases: PBM binding z-score (relative to random genomic background probes); higher = stronger binding; sequences stand for … in GC…GCGATTGACAGCGTAGAATGAAGG
[1] = system: FXR:RXRa (NR concentration 270 nM, RXRa partner concentration 90 nM)
How it was run: (§1)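 Binding buffer was PBS pH 7.4 with 2% milk, 0.02% Triton X-100, 1 mM DTT, 0.2 mg/mL BSA and 0.4 mg/ml salmon testes DNA. In it, ligand-free nuclear receptor dimers were incubated 1 h on custom Agilent 4×180K protein-binding microarrays carrying double-stranded probes. Antibodies against each partner (one per run) detected binding, and z-scores were calculated against random background probes after regression normalization of scanned fluorescence.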

[2] = system: LXRa:RXRa (NR concentration 270 nM, RXRa partner concentration 90 nM)
How it was run: as §1

[3] = system: LXRa homodimer (NR concentration 270 nM)
How it was run: as §1

[4] = system: LXRb:RXRa (NR concentration 270 nM, RXRa partner concentration 90 nM)
How it was run: as §1

[5] = system: LXRb homodimer (NR concentration 270 nM)
How it was run: as §1

[6] = system: PPARa:RXRa (NR concentration 270 nM, RXRa partner concentration 90 nM)
How it was run: as §1

[7] = system: PPARg:RXRa (NR concentration 180 nM, RXRa partner concentration 90 nM)
How it was run: as §1

[8] = system: PPARg:RXRa 270nM:90nM, anti-RXR (NR concentration 270 nM, RXRa partner concentration 90 nM)
How it was run: as §1

[9] = system: PPARg:RXRa 30nM:10nM, anti-RXR (NR concentration 30 nM, RXRa partner concentration 10 nM)
How it was run: as §1

[10] = system: PPARg:RXRa 90nM:30nM, anti-RXR (NR concentration 90 nM, RXRa partner concentration 30 nM)
How it was run: as §1

Sequence | PBM binding z-score [1] | PBM binding z-score [2] | PBM binding z-score [3] | PBM binding z-score [4] | PBM binding z-score [5] | PBM binding z-score [6] | PBM binding z-score [7] | PBM binding z-score [8] | PBM binding z-score [9] | PBM binding z-score [10]
TCAGACAGGTGAAGGTATCTCAGGTACGCAGTCG | 0.108 | 0.719 | -0.00263 | 0.477 | -0.0583 | 0.944 | 0.741 | 2.22 | 3.93 | 3.03
TCTTGTAGATCAGCAGGTTAAGAGAGCTGGCCAA | -0.327 | -0.11 | -0.629 | 0.359 | -0.638 | 0.689 | -0.415 | 1.35 | 2.45 | 1.77
ACAGACAGGTGAGTCAAGGTAACTCAGCTGGACG | 1.06 | -0.203 | -0.155 | -0.37 | -0.551 | 0.333 | 0.647 | -0.164 | -0.257 | -0.347
GCTAGTTGGTCAGTAAAAGATCACACACCGGTCG | -0.109 | -0.07 | 0.00819 | -0.18 | -0.212 | -0.194 | 0.637 | -0.0816 | -0.233 | -0.12
ATATGTAGGTGACATCCGGGTCATTCAGGCTATG | 2.96 | 2.62 | 0.319 | 2.21 | 0.147 | 5.01 | 6.79 | 5.7 | 2.91 | 5
TAGCCTAGGTCTTGCGGGCCAGTATAGTGTCGGC | -0.844 | -0.906 | -0.807 | -1.17 | -1.2 | -0.636 | -0.663 | -0.775 | -0.745 | -1.05
CCGACTAGGGCAAAGGTTACCATACTCAGTACGA | 2.31 | 2.04 | 0.518 | 2.49 | -0.304 | 6.31 | 11.2 | 8.96 | 9.02 | 9.62
CGTACTGGGCCAAAGGTCATTGATTCCAATGCTC | 4.8 | 5.21 | 4.25 | 5.04 | 0.838 | 6.66 | 12.7 | 10.7 | 10.2 | 12.9
AGAACGAGGTTATTAAGATCAGGGAATTGCGGTC | 1.44 | 1.34 | -0.0763 | 1.09 | -0.115 | 2.15 | 1.26 | 1.68 | 0.389 | 0.958
AGTCAAAGTTCACTAGGTAAGGTAAGATTCAGCT | 5.15 | 4.75 | 3.2 | 3 | 1.19 | 4.4 | 6.73 | 5.99 | 3.11 | 5.44
CCTCAAAGTTCAAGGTAACGTAACAGAAAGCAGC | 5.83 | 5.87 | 3.49 | 3.83 | 1.95 | 4.85 | 2.87 | 3.67 | 0.99 | 2.22
AGAACGAGGGCAATGAGTCGATAGCACGGGTGGC | 0.187 | -0.15 | -0.625 | -0.448 | -0.595 | 1.03 | 1.41 | 0.849 | 0.0259 | 0.789
GCGACTGGGGCAAGGCAGGTTACCATAAGGTTGG | -0.183 | 0.247 | -0.418 | -0.0825 | -0.867 | 0.979 | 0.978 | 0.49 | -0.677 | 0.000745
GTACCAAGGTCAATAGGTCGTTGATGAGTAGGCG | 6.19 | 4.5 | 0.864 | 3.74 | 0.614 | 5.37 | 5.15 | 5.05 | 2.14 | 4.13
GCTGCCAGGTCAGGTTGGTCAGCTAACGGGTACG | 1.58 | 0.973 | -0.337 | 0.712 | -0.51 | 1.64 | 0.272 | 0.752 | -0.562 | 0.147
CATCAAAGTTCAAGGTAACGTAACAGAAAGCAGC | 6.68 | 5.7 | 3.88 | 3.79 | 2.13 | 4.66 | 3.59 | 4 | 1.71 | 2.82
CCGACTGGGGCAATGTTACCATAACGCACAGCCA | -0.585 | -0.725 | -0.195 | -0.162 | -1.01 | 0.11 | 1.21 | 0.645 | -0.14 | 0.223
TTACCCAGGTGAAGGTCGTTGATCCCTCTGTAGA | 1.67 | 1.53 | -0.000155 | 1.21 | -0.632 | 1.77 | 0.932 | 1.73 | 0.687 | 1.04
ATCGAAAGGTCGACGAGGTTAGTATACACCGTTT | 4.41 | 3.75 | 0.309 | 3.11 | 0.782 | 4.33 | 2.6 | 3.04 | 0.863 | 2.24

Sequence | PBM binding z-score [1] | PBM binding z-score [2] | PBM binding z-score [3] | PBM binding z-score [4] | PBM binding z-score [5] | PBM binding z-score [6] | PBM binding z-score [7] | PBM binding z-score [8] | PBM binding z-score [9] | PBM binding z-score [10]
GCTTGTAGACCAAGGTTAAGAAAGACTAAGCTAA | -0.248 | 0.608 | -0.357 | 0.335 | -0.903 | 1.16 | 0.792 | 1.61 | 0.387 | 1.17
CCTACTTGGCCATTCAGAGGTCATTGATCATATG | 3.12 | 4.37 | 6.52 | 4.31 | 1.21 | 3.83 | 0.976 | 2.46 | 0.88 | 1.77
CCCACTGGGGCAAGGTTACCATAACGCACAGCCA | 0.184 | 0.769 | -0.0723 | 0.417 | -0.882 | 2.46 | 4.81 | 4.76 | 1.92 | 4.56
ATCTCTAGGTAAGACTCAGTTCAGAGAAGAACGC | 0.455 | 0.578 | 0.401 | -0.0123 | 0.78 | -0.0205 | 0.366 | 0.339 | 0.28 | 0.268
CGTGAAAGTTCAACTAAGGTAACGTAAAGCACGC | 6.32 | 6.09 | 4.26 | 3.89 | 1.84 | 4.98 | 3.58 | 4.78 | 1.6 | 3.39
TAGCGTAGGTCATTCAGGGGCCAGTATAGAAAGC | 4.91 | 4.31 | 0.816 | 3.43 | 1.24 | 4.19 | 1.8 | 2.55 | 0.626 | 1.6
TCTTGTAGATCAGCAGGTTAAGATAGCTGGCCAA | -0.0531 | 0.217 | -0.176 | 0.312 | -0.375 | 0.692 | -0.179 | 1.28 | 2.71 | 1.95
AGTCAAAGTACACTAGGTAACGTAAGATTCAGCT | -0.108 | -0.26 | -0.164 | -0.273 | 0.0714 | 0.196 | 1.13 | 0.666 | 0.149 | 0.295
TCTTGTAGATCAACAGGAGGTGAAGAAAGATCGA | 0.155 | 0.134 | -0.343 | 0.298 | -0.585 | 0.798 | -0.0204 | 1.4 | 2.7 | 2.04
GCAGACAGGTGAACCGCAGGTAACTCAGGGTGGC | 0.339 | 0.437 | -0.44 | 0.125 | -1.15 | 1.77 | 0.554 | 0.309 | -0.52 | 0.0575
TTACCAAGGCGAAGGTCGTTGATCCCTCTGTAGA | 1.8 | 1.55 | -0.229 | 1.43 | -0.992 | 2.44 | 3.98 | 5.81 | 3.02 | 5.86
CCTTACAGGTCACTGACAGGTTATAGCATTTGGA | 6.15 | 4.93 | 2.19 | 3.88 | 0.942 | 5.23 | 4.78 | 4.44 | 2.1 | 3.27
TATACAGGGTCAAAGACCAGAGTACGAATGTCGA | 7.01 | 5.81 | 2.11 | 4.83 | 2.31 | 5.9 | 6.65 | 5.94 | 3.43 | 5.01
TCTGCTAGGTCAGTTGGTCAGATAACGAGCTGCC | 1.05 | 0.831 | -0.457 | 0.683 | 0.181 | 1.36 | 0.922 | 1.72 | 1.53 | 1.68
TCTTGTAGATCAAAGGTTTAGAAAGCCGAAGCCT | 0.668 | 0.408 | -0.116 | 0.454 | -0.505 | 1.63 | 3.22 | 5.08 | 4.18 | 5.48
CGTCCAAGGTCTAAGGTCAGTGAAGAGATGACGG | 2.27 | 1.6 | -0.0447 | 1.63 | -0.547 | 3 | 3.03 | 4 | 2.41 | 3.52
ACAGACAGGTGATGAATGTAACTCAGGCTATCAT | -0.237 | -0.163 | 0.164 | 0.1 | -0.131 | 0.166 | 0.735 | -0.0666 | 0.338 | -0.0676
TTACCAAGGTGAGCTGAAGTCGTTGATCCAACTC | -0.293 | -0.529 | -0.801 | -0.542 | -1.23 | 0.187 | -0.231 | 0.143 | -0.185 | 0.0287
TCATATAGGTAAATGCTAGGTGAAAATCCGATCT | 0.903 | 0.851 | 0.275 | 0.71 | 0.611 | 1.17 | 0.91 | 1.95 | 4.01 | 3.06
